Binding signal data for 22 molecules are collected here from publication PMC12136788.

Changes are numbered by the printed parent chain. In all, about 5,800 sequences were measured (“enrichment r”: median about 0.54, highest 2% from about 16 on). The full list was thinned out, with the highest values kept by preference.

B1: chr18:35263486:35263657:-|CDS|ENSG00000186814|control|control|control (ssRNA)
RNA: GGGAGUUCUACAGUCCGACGAUCGGAAAUGACAUCCACAGGAGCACUGAAGUCUCUGUCUCUGAAUAGCCCGGUGCAGCCCUUAGAGAACCAGUGCAAGACUGAGACUCAGGAGUCCCAGGCUUUCCAGGAGAGAGGUGAGAACAACAGAGGAUUGAGCAUCA
B2: chr4:138169334:138169435:-|3pUTR|ENSG00000151012|msi1|FALSE|unique (ssRNA)
RNA: GGGAGUUCUACAGUCCGACGAUCCCAUUUCACGCAGAAAAAAAGUCAGCCAGUAAUUAAGAAAAAAAGUGAUGGAGAUUAAGUAGUAUUUUGGCUUAUUUUUAGGACUCAUCAUGAGAAGACACAGUUCCUUUAAUCAGGAAACAACAGAGGAUUGAGCAUCA
B3: chr13:79312715:79312816:-|3pUTR|ENSG00000139746|unk|total|mutant (ssRNA)
RNA: GGGAGUUCUACAGUCCGACGAUCCCUUGUGAUUUAUUAUAAUGCCGCAGCAUACUUAUAAAAGUGGUCUGUGCUGAGUCAGACCGAGAGCCCAGCCCAUCCGAAACACAUCAUAAUUUAAGAAUAUGAUGCAGAAUGCCCUUACAACAGAGGAUUGAGCAUCA
B4: chr13:79312715:79312816:-|3pUTR|ENSG00000139746|unk|FALSE|unique (ssRNA)
RNA: B3 RNA with C44U, C45A, C83U, C84A, C100U, C101A
B5: chr4:138169334:138169435:-|3pUTR|ENSG00000151012|msi1|total|mutant (ssRNA)
RNA: B2 RNA with U83C, A84C, U102C, A103C
B6: chrX:155122998:155123099:+|3pUTR|ENSG00000185515|unk|FALSE|unique (ssRNA)
RNA: GGGAGUUCUACAGUCCGACGAUCCUACAUACACACAAAUGAAUGCAUGUAAAAUCUGGUGAUACUGAAUAAAGUCUGUGGUCUAGAUAGCAGUAUAAUAUUAUUGUCAAUGUCUUGGAUGUGAAGUUGUGCUAUAGUUACAAACAACAGAGGAUUGAGCAUCA
B7: chr17:5489330:5489445:+|CDS|ENSG00000167842|unk|FALSE|unique (ssRNA)
RNA: GGGAGUUCUACAGUCCGACGAUCACGUUGACUUUCUUUGAUGAGCUUCAUAAUGUUGGCAGAGAUCAUGGGACUAGUGAUUUUAGGGAGAGUUUAGUAUCCCUGGUUCAGAACUCCAGAAAACUACAGAACAUUAGAGACAAUCAACAGAGGAUUGAGCAUCA
B8: chr5:97028609:97028710:+|3pUTR|ENSG00000113441|msi1|total|mutant (ssRNA)
RNA: GGGAGUUCUACAGUCCGACGAUCUUGCAAAAGCCAAGGUAAAGCCAGGAUCGCUGCCAAGUUGUUUGCACUCUUUGGAGUUCCCGUCCGCUCAGGGCCUGACUGUAUUUUUCAUCCAUCUUUUCUGAAGUGUCUUUGGGCAGUCAACAGAGGAUUGAGCAUCA
B9: chr15:34983303:34983404:-|CDS|ENSG00000198146|msi1|FALSE|unique (ssRNA)
RNA: GGGAGUUCUACAGUCCGACGAUCGCUGAAAACAAUUUAAAAAUGCUAAAGAUUCAACAGUGUGUGGUAGCCAACAAACUACCUAGAAACAGGCCAUAUGUUUGCAAUAUUUGUUUUAAGCACUUUGAAACACCAUCAAAAUUACAACAGAGGAUUGAGCAUCA
B10: ENSG00000160710:stop:overlap|stop_codon|ENSG00000160710|stop_codon|NA|stop_codon (ssRNA)
RNA: GGGAGUUCUACAGUCCGACGAUCGCUAUGGGAACUGGAUUAGCAAACCCCAGGAGGAAAAGAACUUUUAUCUCUGCCCAGUAUAGUAUGCUCCAGUGACAGAUGGAUUAGGGUGUGUCAUACUAGGGUGUGAGAGAGGUAGGUCAACAGAGGAUUGAGCAUCA
B11: chr5:128187618:128187661:+|3pUTR|ENSG00000064651|msi1_unk|FALSE|overlapping (ssRNA)
RNA: GGGAGUUCUACAGUCCGACGAUCUCCUUUAUAAGUCAUUAAAAUAAUGUUUCAUCAAAUGGUUAAAUGGACCACUGGUUUCUUAGAGAAAUGUUUUUAGGCUUAAUUCAUUCAAUUGUCAAGUACACUUAGUCUUAAUACACUCAACAGAGGAUUGAGCAUCA
B12: ENSG00000198589:be:win_9101|3pUTR|ENSG00000198589|bound_else_gene|NA|bound_elsewhere_windowed (ssRNA)
RNA: GGGAGUUCUACAGUCCGACGAUCUUCAAGCAUGUUUUAGACCUAGAAAAGUAUGGUUUGGGGGAGGCUAUUUUAUUGUGUGGUUAGCACAAGGAAUCUAAUUUAUAGCAAGUGUGAAAUAGUUACCAUUUUUUCCUGAUCUGUCAACAGAGGAUUGAGCAUCA
B13: ENSG00000198589:be:win_9151|3pUTR|ENSG00000198589|bound_else_gene|NA|bound_elsewhere_windowed (ssRNA)
RNA: GGGAGUUCUACAGUCCGACGAUCAUUGUGUGGUUAGCACAAGGAAUCUAAUUUAUAGCAAGUGUGAAAUAGUUACCAUUUUUUCCUGAUCUGUCAUCUUCAUAGCACAACAAAACGAAAUGAUGGAAAUGCUCUUGAGCUCACCAACAGAGGAUUGAGCAUCA
B14: chr10:52765379:52768136:-|three_prime_utr|ENSG00000165471|control|control|control (ssRNA)
RNA: GGGAGUUCUACAGUCCGACGAUCUUGUUCCUUUUGUGGGCAAUCACUAAAAAUGAUCACUAACAGCACCAACAAAGCAAUAAUAGUAGUAGUAGUAGUUAGCAGCAGCAGUAGUAGUCAUGCUAAUUAUAUAAUAUUUUUAAUCAACAGAGGAUUGAGCAUCA
B15: chr3:112140897:112141281:-|three_prime_utr|ENSG00000172139|control|control|control (ssRNA)
RNA: GGGAGUUCUACAGUCCGACGAUCACUUUUUGCAAAAUUUCCUUGAUUUAAAAUAUUUGUUAUUUUAAAUAUACAAAACAUUUUAGAAAAUCUUAGAGUAAAUUUUAGUCUUAAAGCCAGAAAAUAAGUUUAUAGCCAUCUAGACAACAGAGGAUUGAGCAUCA
B16: chr6:149410404:149410522:+|3pUTR|ENSG00000055208|unk|FALSE|bound_elsewhere (ssRNA)
RNA: GGGAGUUCUACAGUCCGACGAUCUUAUAUUUCUAUAUGUAUAGUGUAAUAGCCUUUUGUUAACUAAUUUUCUUUUUUCCUUUUAGUAAUUAAGCACGAUCAUGUCCCUUUUUAAGCCUUACCUGAGAGGAACAAUGCCUUAAACAACAGAGGAUUGAGCAUCA
B17: ENSG00000198589:be:win_9201|3pUTR|ENSG00000198589|bound_else_gene|NA|bound_elsewhere_windowed (ssRNA)
RNA: GGGAGUUCUACAGUCCGACGAUCACCAUUUUUUCCUGAUCUGUCAUCUUCAUAGCACAACAAAACGAAAUGAUGGAAAUGCUCUUGAGCUCACAACAUUUGUUUUUCUUUUAAAGUAAAUGCAAGUACCAAAGCUCACUACUGCAACAGAGGAUUGAGCAUCA
B18: chr12:89590234:89590335:-|3pUTR|ENSG00000070961|msi1|FALSE|bound_elsewhere (ssRNA)
RNA: GGGAGUUCUACAGUCCGACGAUCUUUGCCUACAAUUUACCUUGUUAAAUAUUGUAGAUAAAUUGCUAAUACUAAUAGCCAAAUAGAUAACACUAAUGCUUUGUUUAAAAAAACGAAAAAAACAAAACAAAACAAAAAAACAUGCAACAGAGGAUUGAGCAUCA
B19: chr2:15946816:15946917:+|3pUTR|ENSG00000134323|unk|FALSE|unique (ssRNA)
RNA: GGGAGUUCUACAGUCCGACGAUCUAUAUGCCUUUUUCCUAGCCUGUUUCUUCCUGUUAAUGUAUUUGUUCAUGUUUGGUGCAUAGAACUGGGUAAAUGCAAAGUUCUGUGUUUAAUUUCUUCAAAAUGUAUAUAUUUAGUGCUCAACAGAGGAUUGAGCAUCA
B20: chr6:149410404:149410522:+|3pUTR|ENSG00000055208|unk|total|mutant (ssRNA)
RNA: B16 RNA with U41C, A42C, U49C, A50C, U83C, A84C
B21: chr11:118750849:118750950:-|3pUTR|ENSG00000110367|msi1|total|mutant (ssRNA)
RNA: GGGAGUUCUACAGUCCGACGAUCAUUCCCGAAAGUACUUUGGCCUCGUGCUGCCGAGAGCAGAUUUCUAUGGUACCCUGUGUCCGUAAAGGGGCCCAGAAAUCUGGGAUGUACUGUUUGCUGCCACACUGUCUCAUCCCGUACCAACAGAGGAUUGAGCAUCA
B22: chr10:32033860:32033975:-|CDS|ENSG00000170759|unk|FALSE|unique (ssRNA)
RNA: GGGAGUUCUACAGUCCGACGAUCCACAGUGGAUAAAGAUAUUACUCUUACCAAUGAUAAACCAGCAACCGCAAUUGGAGUUAUAGGAAAUUUUACUGAUGCUGAAAGAAGAAAGUGUGAAGAAGAAAUUGCUAAAUUAUACAACAACAGAGGAUUGAGCAUCA

MSI1 full-length, sequence (Q61474 whole entry): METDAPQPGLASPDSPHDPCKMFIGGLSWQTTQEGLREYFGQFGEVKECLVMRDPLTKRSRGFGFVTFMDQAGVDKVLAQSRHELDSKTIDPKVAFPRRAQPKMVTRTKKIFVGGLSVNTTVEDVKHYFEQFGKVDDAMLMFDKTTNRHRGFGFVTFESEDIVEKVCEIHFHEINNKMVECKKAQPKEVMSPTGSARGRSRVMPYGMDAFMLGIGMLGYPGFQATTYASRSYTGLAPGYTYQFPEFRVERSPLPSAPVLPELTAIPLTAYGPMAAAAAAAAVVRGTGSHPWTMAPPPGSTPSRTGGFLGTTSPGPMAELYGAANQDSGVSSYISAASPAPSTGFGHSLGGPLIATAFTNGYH

The assay concerns the target MSI1 full-length (mouse, UniProt Q61474 1-362). Kind of assay: nsRBNS (natural sequence RNA bind-n-seq); RBNS binding buffer (assumed for nsRBNS): 25 mM Tris pH 7.5, 150 mM KCl, 3 mM MgCl2, 0.01% Triton X-100, 500 ug/ml BSA, 20 U/ml SUPERase-In, 4 C; UNK is unkempt and MSI1 is Musashi-1; names of the RNAs are library labels; protein concentration not given here; high values mean tight binding.
On to B1, for which the binding signal is 0.496 enrichment R.

Molecule B2 yielded a binding signal of 19.3 enrichment R.

B3 returned a binding signal of 1.96 enrichment R.

On to B4, for which the binding signal was found to be 17.8 enrichment R.

In turn, B5 had a binding signal of 0.883 enrichment R.

In turn, B6 yielded a binding signal of 2.09 enrichment R.

B7 gave a binding signal of 1.88 enrichment R.

B8 gave a binding signal of 0.321 enrichment R.

B9: the binding signal came out at 0.421 enrichment R.

B10 came in with a binding signal of 1.25 enrichment R.

On to B11, for which the binding signal worked out at 15.5 enrichment R.

Take B12: the binding signal was 7.83 enrichment R.

B13 gave a binding signal of 33.5 enrichment R.

For B14, the binding signal amounted to 83.7 enrichment R.

In the case of B15, the binding signal stood at 14.9 enrichment R.

As to B16, the binding signal was 30.1 enrichment R.

B17 yielded a binding signal of 0.392 enrichment R.

Regarding B18, the binding signal amounted to 1.67 enrichment R.

In the case of B19, the binding signal came out at 6.12 enrichment R.

Consider B20, for which the binding signal worked out at 11.2 enrichment R.

Take B21: the binding signal was determined as 0.539 enrichment R.

For B22, the binding signal came out at 1.59 enrichment R.
